# Measurements: PMC11062922 (Nature Chemical Biology, 2023)
# Where two headings read alike, the source gives them in different places.
# Assays:
# Set-up in all cases: species or system human, MV4-11 + K-562 + COLO205 + SK-N-BE2 + OVCAR-8
# ACVR1B = conditions: read-out: apparent Kd, n = 1
# EPHB1 = conditions: read-out: apparent Kd; compound concentrations:100 nM and 1000 nM (sheet 'Samples'); n = 1
# PIK3CD = conditions: read-out: apparent Kd, n = 1
# TTK = conditions: read-out: apparent Kd, n = 1
# NUAK2 = conditions: read-out: apparent Kd, n = 1
# LCK = conditions: read-out: apparent Kd; compound concentrations:100 nM and 1000 nM (sheet 'Samples'); n = 1
# MAP3K11 = conditions: read-out: apparent Kd; compound concentrations:100 nM and 1000 nM (sheet 'Samples'); n = 1
# MAPK14 = conditions: read-out: apparent Kd; compound concentrations:100 nM and 1000 nM (sheet 'Samples'); n = 1
# PTK6 = conditions: read-out: apparent Kd; compound concentrations:100 nM and 1000 nM (sheet 'Samples'); n = 1
# CDC42BPB = conditions: read-out: apparent Kd, n = 1
# CIT = conditions: read-out: apparent Kd, n = 1
# PKN2 = conditions: read-out: apparent Kd, n = 1
# AURKB = conditions: read-out: apparent Kd; compound concentrations: 100 nM and 1000 nM (sheet 'Samples'), CATDS: 8.4552521896549809E-3; n = 1
# PAK6 = conditions: read-out: apparent Kd, compound concentrations: 100 nM and 1000 nM (sheet 'Samples'), n = 1
# PRKCA = conditions: read-out: apparent Kd, n = 1
# RPS6KA3 = conditions: read-out: apparent Kd, n = 1
# RPS6KB1 = conditions: read-out: apparent Kd; compound concentrations:100 nM and 1000 nM (sheet 'Samples'); n = 1
# [1] = compound concentrations:100 nM and 1000 nM (sheet 'Samples')
structure (smiles),measurement,setting,value
CNc1cc(-c2ccc3c(N)n[nH]c3c2)nc(N)n1 [GSK2224810A],potency estimated from few doses,ACVR1B; [1],361 nM
same,potency estimated from few doses,EPHB1,1180 nM
same,potency estimated from few doses,PIK3CD; [1],83.4 nM
CCn1c(-c2cccnc2O)nc2cnccc21 [SB-736715],potency estimated from few doses,"ACVR1B; compound concentrations: 100 nM and 1000 nM (sheet 'Samples'), CATDS: 1.8200726561527599E-2",889 nM
same,potency estimated from few doses,"PIK3CD; compound concentrations: 100 nM and 1000 nM (sheet 'Samples'), CATDS: 9.8292238183885799E-2",84.5 nM
same,potency estimated from few doses,"TTK; compound concentrations: 100 nM and 1000 nM (sheet 'Samples'), CATDS: 1.5814183064690599E-2",1160 nM
CC(C)Oc1ccc2c(-c3ccnc(Nc4ccc(N5CCN(C)CC5)cc4)n3)cnn2n1 [GW696155X],potency estimated from few doses,NUAK2; [1],600 nM
CS(=O)(=O)CCn1c(=O)c(Oc2ccc(F)cc2F)cc2cnc(NC3CCOCC3)nc21 [RO5027956-000],potency estimated from few doses,EPHB1,892 nM
same,potency estimated from few doses,LCK,1160 nM
same,potency estimated from few doses,MAP3K11,1930 nM
same,potency estimated from few doses,MAPK14,17.9 nM
same,potency estimated from few doses,PTK6,1310 nM
NCC(NC(=O)c1cc(-c2cn[nH]c2)c(-c2ccnc3[nH]ccc23)s1)c1ccccc1.NCC(NC(=O)c1cc(-c2cn[nH]c2)c(-c2ccnc3[nH]ccc23)s1)c1ccccc1.O=C(O)C(F)(F)F.O=C(O)C(F)(F)F (stereo not shown) [GSK1325775A],potency estimated from few doses,"ACVR1B; compound concentrations: 100 nM and 1000 nM (sheet 'Samples'), CATDS: 3.7153250837812998E-2",1020 nM
same,potency estimated from few doses,"CDC42BPB; compound concentrations: 100 nM and 1000 nM (sheet 'Samples'), CATDS: 0.23472145831324301",29.3 nM
same,potency estimated from few doses,"CIT; compound concentrations: 100 nM and 1000 nM (sheet 'Samples'), CATDS: 4.2305109651231403E-2",719 nM
same,potency estimated from few doses,"PKN2; compound concentrations: 100 nM and 1000 nM (sheet 'Samples'), CATDS: 3.8123557619569197E-2",949 nM
COC(=O)c1cccc(NC(=O)NC2CCN(c3ccnc(Nc4cc(OC)c(OC)c(OC)c4)n3)C2)c1 (stereo not shown) [GSK1379767A],potency estimated from few doses,"PIK3CD; compound concentrations: 100 nM and 1000 nM (sheet 'Samples'), CATDS: 0.49933192218353101",112 nM
O=C(O)C(F)(F)F.O=c1[nH]ccc2nc(N[C@@H]3CCNC3)nc(Nc3ccc4c(c3)S(=O)(=O)CC4)c12 [GSK2181306A],potency estimated from few doses,AURKB,1530 nM
same,potency estimated from few doses,"CDC42BPB; compound concentrations: 100 nM and 1000 nM (sheet 'Samples'), CATDS: 8.6780352700712906E-3",1380 nM
same,potency estimated from few doses,"NUAK2; compound concentrations: 100 nM and 1000 nM (sheet 'Samples'), CATDS: 1.3760463216936501E-2",376 nM
same,potency estimated from few doses,PAK6; CATDS: 8.7541295114789697E-3,1330 nM
same,potency estimated from few doses,"PRKCA; compound concentrations: 100 nM and 1000 nM (sheet 'Samples'), CATDS: 1.32180266874378E-2",412 nM
same,potency estimated from few doses,"RPS6KA3; compound concentrations: 100 nM and 1000 nM (sheet 'Samples'), CATDS: 9.3639610273777898E-3",1050 nM
CCN(CC)Cc1ccc(Nc2nccc(-c3cnn4ncccc34)n2)cc1 [GW780056X],potency estimated from few doses,"NUAK2; compound concentrations: 100 nM and 1000 nM (sheet 'Samples'), CATDS: 2.1304819470262599E-2",1070 nM
same,potency estimated from few doses,PAK6; CATDS: 1.8956003976459398E-2,1620 nM
c1ccc(-c2n[nH]cc2Nc2ccnc3ccccc23)nc1 [GW694077X],potency estimated from few doses,"PIK3CD; compound concentrations: 100 nM and 1000 nM (sheet 'Samples'), CATDS: 5.6537253255213298E-2",148 nM
same,potency estimated from few doses,"PKN2; compound concentrations: 100 nM and 1000 nM (sheet 'Samples'), CATDS: 2.23851306081322E-2",2310 nM
CC(C)(CO)CNC(=O)c1ccc2c(c1)/C(=N/Nc1ccc(S(N)(=O)=O)cc1)C(=O)N2 [GW301784X],potency estimated from few doses,TTK; [1],983 nM
CN[C@H](C#Cc1c(F)ccc2c1/C(=C/c1[nH]ccc1OC)C(=O)N2)CO.Cl [RO0283049-001],potency estimated from few doses,"TTK; compound concentrations: 100 nM and 1000 nM (sheet 'Samples'), CATDS: 1.9624563492428401E-2",2080 nM
CN(C)c1ccc2c(c1)/C(=C/Nc1ccc(S(N)(=O)=O)cc1)C(=O)N2 [GW416469X],potency estimated from few doses,"PIK3CD; compound concentrations: 100 nM and 1000 nM (sheet 'Samples'), CATDS: 0.23489654545894101",138 nM
Cc1occc1-c1nc(N)c(OC[C@@H](N)Cc2c[nH]c3ccccc23)cc1-c1cc2c(C)n[nH]c2cn1 [GSK1660450B],potency estimated from few doses,CDC42BPB; [1],106 nM
same,potency estimated from few doses,CIT; [1],135 nM
same,potency estimated from few doses,PIK3CD; [1],8.67 nM
same,potency estimated from few doses,PKN2; [1],2110 nM
same,potency estimated from few doses,PRKCA; [1],40 nM
same,potency estimated from few doses,RPS6KA3; [1],861 nM
same,potency estimated from few doses,RPS6KB1,112 nM
